# In the supplement of paper PMC6555819:
# Experiments:
# Assay in all cases: PBM binding z-score (relative to random genomic background probes); higher = stronger binding; sequences stand for … in GC…GCGATTGACAGCGTAGAATGAAGG
# [1] = test system: FXR:RXRa (NR concentration 270 nM, RXRa partner concentration 90 nM)
# Method in brief: (§1)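 Custom Agilent 4×180K protein-binding microarrays carried double-stranded probes, each with a 34-nt variable region. These regions held direct-repeat seeds, single-nucleotide variants, half-site ablations and random human genomic background sequences. Ligand-free nuclear receptor dimers were incubated on the arrays for 1 h, antibodies against each partner (one per run) detected binding, and scanned fluorescence was regression-normalized. Binding z-scores take the random background probes as reference.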
# [2] = test system: LXRa:RXRa (NR concentration 270 nM, RXRa partner concentration 90 nM)
# Method in brief: as §1
# [3] = test system: LXRa homodimer (NR concentration 270 nM)
# Method in brief: as §1
# [4] = test system: LXRb:RXRa (NR concentration 270 nM, RXRa partner concentration 90 nM)
# Method in brief: as §1
# [5] = test system: LXRb homodimer (NR concentration 270 nM)
# Method in brief: as §1
# [6] = test system: PPARa:RXRa (NR concentration 270 nM, RXRa partner concentration 90 nM)
# Method in brief: as §1
# [7] = test system: PPARg:RXRa (NR concentration 180 nM, RXRa partner concentration 90 nM)
# Method in brief: as §1
# [8] = test system: PPARg:RXRa 270nM:90nM, anti-RXR (NR concentration 270 nM, RXRa partner concentration 90 nM)
# Method in brief: as §1
# [9] = test system: PPARg:RXRa 30nM:10nM, anti-RXR (NR concentration 30 nM, RXRa partner concentration 10 nM)
# Method in brief: as §1
# [10] = test system: PPARg:RXRa 90nM:30nM, anti-RXR (NR concentration 90 nM, RXRa partner concentration 30 nM)
# Method in brief: as §1
Sequence,PBM binding z-score [1],PBM binding z-score [2],PBM binding z-score [3],PBM binding z-score [4],PBM binding z-score [5],PBM binding z-score [6],PBM binding z-score [7],PBM binding z-score [8],PBM binding z-score [9],PBM binding z-score [10]
TCTCGGAGGACACGAAAGGTCAGGGCTCGACATC,3.31,3.84,3.08,3.5,0.0689,3.95,1.6,2.91,2.57,2.76
CCTAGCAGGCCAGTCTGGGTCACTCAAGGCTTGA,0.876,0.686,-0.81,0.487,-1.44,2.13,-0.179,0.439,-1.1,0.0493
CCTAGTGGGTCAAGGTCACACACGCTATAGGTAC,5.66,4.37,1.16,3.95,0.411,5.54,8.69,7.42,5.3,6.95
CGGACTAGGTCATTGACAGGACAGTGAATAGTAA,3.76,2.45,0.229,1.86,-0.21,4.05,6.69,5.73,2.87,4.89
AGTATGAGGTTATACGTAGATCAGGGAAGAAAGT,1.82,2.03,0.26,1.56,0.204,2.46,1.32,1.2,0.646,1.07
TCTGCTAGGTCAGTTGGTCAGCTGACGAGCTGCC,0.985,0.585,-0.512,0.147,0.278,1.34,0.32,1.68,1.08,0.992
CAAACTAGGTCACCCGAAGGTCAAAGTCCGCATG,6.1,6.03,4.86,5.07,1.57,6.24,9.64,8,5.77,7.5
TGAATGAGGTTATAAGATCAGGGAGCGTTGCAAA,1.22,1.19,-0.626,0.707,-0.471,2.63,1.63,1.91,0.643,1.55
AGAATGAGGATATTAAGATCAGGGAATTGCGGTC,-0.251,-0.424,0.0165,-0.53,-0.355,-0.323,0.311,-0.0295,-0.0325,-0.182
TCTTGTAGATCAACAGAAGGTTAAGAAAGATCGA,0.396,1.11,0.0845,0.953,-0.0831,1.27,0.104,1.35,2.82,2.04
CCTATGAGTTGACCATAAGGGCAACCGAAGCTCG,0.925,0.669,-0.0503,0.247,0.184,0.685,0.512,0.342,-0.144,-0.218
CCAGACAGGTGAAAGGTAACACAGTCTGGTACGC,0.883,0.799,-0.29,0.919,-0.313,3.54,5.85,6.13,4.72,6.42
AGTCAAAGTTCAGGACGAGCTAACGTAAAGCACG,3.87,3.76,0.971,1.55,0.0911,3.08,4.04,4.89,2.01,4.19
CCTTACGGGTCACGAGGTTCTAGCACGACGAGCG,6.53,4.22,-0.19,3.53,0.0881,5.66,6.59,6.31,3.2,5.36
CAGCCTAGGTCAGGGCCATTATAGGAGGAACGTT,1.65,1.08,-0.000598,0.902,-0.851,2.17,1.2,1.24,-0.158,0.533
ACTAGCAGGCCAAGTTTGGGTCACACAAACAAAG,0.341,0.408,-0.252,1.17,-0.354,1.85,0.563,0.793,-0.154,0.0156
GCTAGTTGGTCAGTATAAGGTCACACACCGGTCG,3.04,2.87,3.48,2.64,0.601,3.23,1.38,2.09,0.612,1.37
ACTATTAGTTGACTTCGGGCAACCGATACGACGC,0.0947,0.0355,0.567,0.0208,0.752,-0.237,0.757,0.358,0.0391,0.162
CCTCGGCGGACAACAGGAGGTCAGAGCTGCCAGA,0.527,1.43,1.67,1.06,-1.27,1.68,-0.102,0.0174,-0.988,-0.415
TCTCGGAGGACACGAAGGTCAGATCTTTCCAGAG,1.76,1.41,1.09,1.64,-0.544,1.98,0.475,1.77,2.61,2
CCTAGCAGGCCAGGGTCAATCAAGCATTTCGCTT,3.41,2.94,-0.348,3.36,-1.18,4.23,0.925,1.66,-0.329,0.705
CGTCCAAGGTCAGCAGGTCAGTAAAAGCGACGTG,5.97,4.07,0.614,3.22,-0.235,4.9,3.97,4.43,1.37,2.87
CCTGCTGGGCCATCAGGTCATTGATATCAACGTT,1.15,0.86,0.504,1.18,-0.89,1.73,0.432,1.06,-0.123,0.467
CAAACTAGGTGAAAGGTCAAAGTCGAGCCAACCA,6.87,6.26,4.36,6.08,2.26,7.39,14.1,11.5,15.3,14.2
